Screening data (PubChem)
This is a sample that favours compounds with a hit; in the whole collection about 1.4% have one here.
VLA-4 agonist = enhancers of LDV-FITC binding to VLA-4 integrin, primary screen, Jurkat cells, flow cytometry; Integrin alpha-4 (Homo sapiens), P13612; activation, % at 10 µM (by protocol); 24,000 tested, under 10 active; AID 528, 2006;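 active means fluorescent ligand binding to cells raised by more than 40% of the manganese-induced maximum; inconclusive means compound's own fluorescence above 85% of the ligand control signal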
FPR ligand = human FPR ligands by binding competition, primary screen, cell-based, FPRL1 counter-screen, flow cytometry; inhibition, % (test concentration not listed); fMet-Leu-Phe receptor (Homo sapiens), P21462; FPR-expressing cells, fluorescent ligand binding; 24,000 tested, 0.74% active
Target sequence (P21462 whole entry, looked up): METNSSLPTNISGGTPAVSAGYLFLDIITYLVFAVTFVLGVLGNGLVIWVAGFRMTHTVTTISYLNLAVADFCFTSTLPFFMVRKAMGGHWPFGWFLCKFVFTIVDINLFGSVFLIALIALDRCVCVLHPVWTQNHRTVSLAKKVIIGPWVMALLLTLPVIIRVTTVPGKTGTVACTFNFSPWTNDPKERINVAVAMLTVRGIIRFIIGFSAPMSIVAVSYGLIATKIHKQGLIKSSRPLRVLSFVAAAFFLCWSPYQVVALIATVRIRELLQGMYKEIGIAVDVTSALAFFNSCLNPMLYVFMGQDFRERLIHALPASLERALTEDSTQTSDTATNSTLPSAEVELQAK
Autofluor Jurkat = compound autofluorescence on Jurkat cells, primary screen, artefact control for VLA-4 allosteric ligand project, cell-based, flow cytometry | hits give high values; 1 = vehicle-only cell background | fluorescence ratio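 (tested at 10 µM compound in the well)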 | 24,000 tested, 0.61% active | AID 576, 2007;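 active means fluorescence ratio above 2.44, which is 1 plus 3 SD of all ratios; inconclusive means signal too bright to measure linearly, ratio around 10 or more; inactive means fluorescence ratio below 2.44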;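 further: green fluorescence of cells measured with 488 nm excitation and 530 nm emission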
FPRL1 ligand = human FPRL1 ligands by binding competition, primary screen, cell-based, FPR counter-screen, flow cytometry; N-formyl peptide receptor 2 (Homo sapiens), P25090; FPRL1-expressing cells, fluorescent ligand binding inhibition; inhibition, % (test concentration not listed); 24,000 tested, 0.3% active
VLA-4 antagonist = inhibitors of LDV-FITC binding to Mn2+-activated VLA-4, primary screen, Jurkat cells. Integrin alpha-4 (Homo sapiens), P13612. LDV-FITC binding with Mn2+, flow cytometry; 100% = Mn2+-driven binding gain fully reversed. inhibition, % at 10 µM (by protocol). 24,000 tested, 0.2% active. AID 529, 2006;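 active means inhibition above 50%; inconclusive means compound itself fluorescent, judged against control cell fluorescence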
Hits are given with their value; i = inactive; ? = inconclusive; nt = not tested or not shown. Unless noted, no stated cut-off is given here; in the data, active means inhibition above about 30%; inconclusive means no clear call, values can overlap the other calls; inactive means below that.

SMILES	VLA-4 agonist	FPR ligand	Autofluor Jurkat	FPRL1 ligand	VLA-4 antagonist
CCc1ccccc1NC(=O)c1cc(C2CC2)on1	i	i	i	i	i
Cc1[nH]n2c(=O)c3c(nc2c1-c1ccccc1)CCCC3	nt	i	nt	i	nt
COc1cccc(N2CCN(c3ncnc4c3[nH]c3ccc(F)cc34)CC2C)c1 (stereo unspecified)	i	i	i	i	95
CC(C)COC(=O)C(C#N)c1nc2ccccc2nc1N1CCN(Cc2ccccc2)CC1 (stereo unspecified)	?	i	i	i	?
CCn1c(N)c(C(=O)NCc2ccco2)sc1=S	i	i	i	i	i
Cc1oc(-c2ccc(Cl)cc2)nc1CN1CCCC(C(=O)N2CCc3ccccc32)C1 (stereo unspecified)	i	i	i	i	59
CCCOc1ccccc1NC(=O)c1ccc(N)cc1	i	i	i	i	i
CCc1cccc(NC(=O)CN(c2ccc(OC)cc2)S(=O)(=O)c2c(C)n[nH]c2C)c1	i	i	i	i	62
CCCCC1(Cc2cccc([N+](=O)[O-])c2)C(=O)N(c2ccccc2)N(c2ccccc2)C1=O	i	nt	nt	nt	i
CC1CCN(CCCNC(=O)c2coc3nc4ccccc4nc23)CC1	?	i	i	i	?
CC1Cc2ccccc2N1C(=O)C1CCCN(S(=O)(=O)c2cccc3cccnc23)C1 (stereo unspecified)	?	i	3.6	i	?
N#CC1=C(SCC(=O)c2cc3ccccc3oc2=O)NC(=O)C(C#N)C12CCCC2 (stereo unspecified)	i	i	i	i	68
O=S(=O)(Nc1nc2ccccc2nc1NCc1ccco1)c1ccc(Cl)cc1	i	i	i	i	i
Cc1ccc(C2C=C(c3ccccc3OC(F)F)Nc3ncnn32)cc1 (stereo unspecified)	?	i	i	i	?
CC1Cc2ccccc2N1C(=O)Cn1c(=O)oc2cc(S(=O)(=O)N3CCCCC3)ccc21 (stereo unspecified)	?	i	5.1	i	?
CCCOc1ccc(C2C(C(=O)c3ccco3)=C(O)C(=O)N2CCN2CCOCC2)cc1OC (stereo unspecified)	nt	i	nt	i	nt
O=C(CCCn1c(=O)[nH]c2ccccc2c1=O)NC1CCCCCC1	i	i	i	i	i
Cc1ccc(CCNC(=O)c2coc3nc4ccccc4nc23)cc1	?	i	4.18	i	?
COCCOC(=O)c1cc(C(=O)c2cc(F)ccc2O)coc1=N	?	i	4.1	i	?
O=S(=O)(Nc1ccc2c(c1)OCO2)c1ccc(Br)s1	i	i	i	i	i
Cc1nc2ccc(F)cc2cc1C(=O)NCC1CCCO1 (stereo unspecified)	?	i	3.4	i	?
CCNc1ccc2c(Cl)cc(=O)oc2c1	i	i	i	i	i
Cc1ccc(NC(=O)CC2Nc3ccccc3NC2=O)cc1Cl (stereo unspecified)	?	i	6.7	i	?
COc1ccc(-c2cn3cccnc3n2)cc1NC(=O)C1CCCC1	i	i	i	74	i
CCOC(=O)NC(NCC(O)c1ccccc1)(C(F)(F)F)C(F)(F)F (stereo unspecified)	i	i	i	i	i
SMILES	VLA-4 agonist	FPR ligand	Autofluor Jurkat	FPRL1 ligand	VLA-4 antagonist
Cc1cccc(N(C)c2cc(C)nc3nc(C)nn23)c1	i	i	i	i	i
COc1ccc(N(CC(=O)Nc2cccc(C)c2)S(=O)(=O)c2c(C)n[nH]c2C)cc1	i	i	i	i	i
CC(C)(C)c1ccc(C(=O)Nc2cnccn2)cc1	i	i	i	i	i
O=C(NC1CCCC1)C1CC1c1ccccc1 (stereo unspecified)	i	i	i	46	i
Cc1ccc(S(=O)(=O)Nc2nc3ccccc3nc2NCc2ccco2)cc1	?	i	4.8	i	?
COc1ccc(CCN2C(=O)C3C4C=CC(C4)C3C2=O)cc1OC (stereo unspecified)	i	i	i	i	i
CC(C)c1cc(C(=O)Nc2cccc(Cl)c2)no1	i	i	i	i	i
CCOc1cc2[nH]c(=O)n(CC3CCC(C(=O)NCCC(C)C)CC3)c(=O)c2cc1OCC (stereo unspecified)	i	i	i	i	60
CC(C)c1cc(C(=O)Nc2cc(Cl)ccc2O)no1	?	i	3.81	i	?
CCN(CCCn1c(SCC#N)nc2ccccc2c1=O)c1ccccc1	?	i	i	i	?
c1ccc2c(c1)CCCN2c1nc2ccccc2n2cnnc12	?	i	2.64	i	?
CCc1c(C)nc2c(C#N)c(C)[nH]n2c1=O	nt	50	nt	i	nt
COC(=O)C1Cc2c([nH]c3ccccc23)CN1 (stereo unspecified)	?	i	4.1	i	?
CC1(C(=O)NC2CCCC2)CCC(=O)N1Cc1ccccc1 (stereo unspecified)	i	i	i	i	i
CCCCC[C@H](O)/C=C/[C@H]1C=CC(=O)[C@@H]1C/C=C\CCCC(=O)O	42	i	i	i	i
COc1cccc2sc(Nc3nnc(-c4ccccc4Cl)o3)nc12	i	nt	i	nt	73
CC(C)c1ccc(NC(=O)C(c2ccc3c(c2)OCO3)N2CCC3(CC2)OCCO3)cc1 (stereo unspecified)	i	i	i	i	54
COc1cc2c(cc1OC)C(C)N(C(=O)c1cc3n(n1)C(C(F)(F)F)CC(c1ccco1)N3)CC2 (stereo unspecified)	i	i	i	i	i
O=C(Nc1ccc2c(c1)OCO2)C(c1ccc(Cl)cc1)N1CCC2(CC1)OCCO2 (stereo unspecified)	i	i	i	i	i
COC(=O)c1ccc(Cn2cnc3c(cnn3-c3ccc(Cl)cc3)c2=O)o1	i	i	i	i	i
CCOC(=O)c1c(C)oc2c1c(C=NCC1CCCO1)c(O)c1ccccc12 (stereo unspecified)	?	i	i	i	?
CC1CCCCN1c1nnc(NC(=O)Cn2c(=O)oc3ccccc32)s1 (stereo unspecified)	i	i	i	i	i
Cc1cc(NC(=O)CSc2nnc(Cn3c(=O)sc4ccccc43)n2-c2ccccc2C)no1	i	36.2	i	i	i
O=c1c2c(nc3c(-c4cccc5ccccc45)c[nH]n13)CCC2	nt	i	nt	i	nt
CCCCc1cc(=O)oc2c(CN3CCCC3)c(O)c(Cl)cc12	i	i	i	i	i
SMILES	VLA-4 agonist	FPR ligand	Autofluor Jurkat	FPRL1 ligand	VLA-4 antagonist
Cc1ccc(C2/C(=C(/O)c3ccc(Cl)cc3)C(=O)C(=O)N2CC2CCCO2)o1 (stereo unspecified)	nt	60	nt	i	nt
CN1CCN(CCCNC(=O)Nc2cccc3ccccc23)CC1	i	i	i	32	i
COc1cccc2c1C(=O)c1c(O)c3c(c(O)c1C2=O)C[C@@](O)(C(C)=O)C[C@@H]3O[C@H]1C[C@H](N)[C@H](O)[C@H](C)O1	?	i	?	31.6	?
CC(C)OC(=O)c1nnn(-c2nonc2N)c1CN1CCc2ccccc2C1	?	43	i	i	?
Cc1ccccc1-n1c(Cn2c(=O)sc3ccccc32)nnc1SCC(N)=O	i	i	i	i	i
O=C(Cn1c(=O)oc2cc(S(=O)(=O)N3CCc4ccccc43)ccc21)N1CCCCC1	?	i	i	i	?
